# Experimental data taken from PubChem BioAssay.
# A number with no mark means an inactive call. Calls of active or inactive are those of the source.
# Assay: yeast growth modulation, basal conditions, primary screen, YJM789 clinical isolate, OD600, 24 h (AID 1089);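 note: growth of clinical yeast isolate S. cerevisiae YJM 789 seeded 1000 cells per well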
# Details: S. cerevisiae YJM789 growth, higher = more signal, called active from +8 up or from −8 down
# Note: test concentration not given here.
row,Compound,z-score
1,O=[N+]([O-])c1ccc(C[n+]2ccc(CCCO)cc2)o1,0.593
2,C=C(C)[C@@H]1CC=C(C(O)C2C=CC3C(=O)N(Cc4ccccc4)C(=O)C3N2n2cnnc2)CC1 (some centres not stated),-0.542
3,CCCNC(=O)[C@@]1(C)c2ccccc2C(=O)N(Cc2cc(F)cc(C(F)(F)F)c2)[C@H]1c1ccc(CO)cc1,-1.34
4,CO[C@H]1O[C@H](CO)[C@@H](OC(=O)Nc2cccc(F)c2)[C@H](OC(=O)Nc2ccccc2-c2ccccc2)[C@@H]1OC(=O)Nc1ccccc1-c1ccccc1,2.1
5,CCOC(=O)N1C(c2ccc(OCCCO)cc2)=NC(C(=O)OC)N1C(=O)OCC (configuration not stated),-0.925
6,COCCCNC(=O)[C@@]1(Cc2ccccc2I)c2ccccc2C(=O)N(Cc2ccccc2)[C@H]1c1ccc(CO)cc1,0.411
7,COc1ccc(C#Cc2ccc3c(c2)[C@]2(C(=O)N3)[C@H](C(=O)N3CCN(c4ncccn4)CC3)[C@H]3C(=O)O[C@H](c4ccccc4)[C@H](c4ccccc4)N3[C@@H]2c2ccc(O)cc2)cc1,0.77
8,CN(C)CCCC[C@@H]1NC(=O)[C@@H]2C[C@H](C(=O)NCc3ccc(F)cc3)[C@H](c3cccc(OCCO)c3)N2C1=O,-0.65
9,O=C1O[C@@H](c2ccccc2)[C@@H](c2ccccc2)N2[C@@H](c3ccc(O)cc3)[C@]3(C(=O)Nc4ccc(C#CCCO)cc43)[C@@H](C(=O)O)[C@H]12,0.414
10,CC(C)NC(=O)[C@@]1(c2ccc([N+](=O)[O-])cc2)CC(=O)N(C(C)C)[C@@H]1c1ccc(CO)cc1,-2.06
11,C=CCC(OC(C)=O)[C@@H]1[C@@H](N(Cc2ccc(-c3cccc(C(F)(F)F)c3)o2)C(=O)Cc2ccc(OC)cc2)c2cc(OCCCO)ccc2N1C(=O)Cc1ccc(OC)cc1 (some centres not stated),-0.816
12,C[n+]1ccc2ccc(O)cc2c1,0.0119
13,C=C(CCCC)/C(=C/C[C@H](OC(C)=O)c1ccc(CO)o1)c1cc(C(=O)OC)ccc1OC,1.02
14,COCCOC(=O)N1C(=O)[C@@]2(c3cc(C#Cc4ccc(OC)cc4)ccc31)[C@H](c1ccc(OCCO)cc1)N1[C@H](c3ccccc3)[C@H](c3ccccc3)OC(=O)[C@H]1[C@@H]2C(=O)N1CCc2cc(OC)c(OC)cc2C1,2.81
15,CC(C)C(O)C1C=CC2C(=O)N(C)C(=O)C2N1N1CCCCC1 (configuration not stated),0.252
16,CCN(CC)c1ccc(N2CC=CC34O[C@@H]5C=CCOC(=O)[C@@H]5[C@H]3C(=O)N(CCCCCO)[C@@H]4C2=O)cc1 (some centres not stated),-0.821
17,Cc1cc(C)c(C(O)C2C=CC3C(=O)NC(=O)C3N2Nc2ccccn2)c(C)c1 (configuration not stated),0.441

# Assay: fission yeast growth modulation, primary screen, strain 972, OD600, 24 h, no modulator (AID 1090);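 note: basal condition with compound alone and no growth modifier present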
# Details: S. pombe 972 growth, higher = more signal, called active from +8 up or from −8 down
row,Compound,z-score
1,O=C1c2ccccc2[C@](Cc2ccccc2I)(C(=O)O)[C@H](c2ccc(CO)cc2)N1Cc1ccccc1C(F)(F)F,0.0662
2,C=CCN1C(=O)[C@@]2(O[C@@H](CCO)[C@H]([Si](C)(C)c3ccc(OC)cc3)[C@H]2C)c2cc(NC(C)=O)ccc21,-1.67
3,O=C1O[C@@H](c2ccccc2)[C@@H](c2ccccc2)N2[C@@H](c3ccc(O)cc3)[C@]3(C(=O)Nc4ccccc43)[C@@H](C(=O)NC[C@H](O)c3ccccc3)[C@H]12,0.572
4,C=C(CCCC)C(=O)CC[C@@H](OC(=O)c1ccccc1-c1ccccc1C(=O)O)c1ccc(CO)o1,-0.0561
5,COCCOC(=O)N1C(=O)[C@@]2(c3cc(C#CCCO)ccc31)[C@H](c1ccc(O)cc1)N1[C@H](c3ccccc3)[C@H](c3ccccc3)OC(=O)[C@H]1[C@@H]2C(=O)N1CCCCCCC1,0.948
6,O=C(NCC(O)CO)[C@]1(CCS(=O)(=O)c2ccccc2)N=C(c2ccc(OCCCO)cc2)O[C@@H]1c1ccccc1 (some centres not stated),-0.149
7,CC(C)NC(=O)[C@@H]1c2ccccc2C(=O)N(C2CCCCC2)[C@H]1c1ccc(CO)cc1,0.0765
8,CCOC(=O)C=Cc1cccc(OC)c1O,-7.21
9,NC(=O)NCC#Cc1ccc2c(c1)[C@]1(C(=O)N2)[C@H](C(=O)NC[C@H](O)c2ccccc2)[C@H]2C(=O)O[C@H](c3ccccc3)[C@H](c3ccccc3)N2[C@@H]1c1ccccc1OCCO,-0.133
10,CN1C(=O)C2C(C1=O)C1C=C(c3ccc(CO)cc3)C2C(C2CC2)N1Cc1cc2c(cc1Br)OCO2 (configuration not stated),-6.09
11,O=C1OCCC/C=C\[C@H]2OC34C=CCN(Cn5nnc6ccccc65)C(=O)[C@H]3N(CCCO)C(=O)[C@@H]4C12 (some centres not stated),0.0555
12,CC(C)N1C(=O)c2ccccc2[C@](C)(C(=O)NC2CC2)[C@@H]1c1ccc(CO)cc1,0.193
13,O=C1C2C=CC(C(O)CCc3ccccc3)N(Nc3ccccc3)C2C(=O)N1c1ccccc1 (configuration not stated),0.226
14,O=C1O[C@H](c2ccccc2)[C@H](c2ccccc2)N2[C@H]1[C@@H](C(=O)N1CCCCCCC1)[C@]1(C(=O)Nc3ccc(C#CC4=CCCCC4)cc31)[C@H]2c1ccc(O)cc1,0.218
15,CC(C)OC(=O)C1=CCC(c2cccc(Cl)c2)O1 (configuration not stated),-5.63
16,C=CCN1C(=O)[C@@]2(O[C@@H](CCO)[C@H]([Si](C)(C)c3ccc(OC)cc3)[C@H]2C)c2cc(N3C(=O)COc4ccccc43)ccc21,0.842
17,C=CCC(OC(C)=O)[C@@H]1[C@@H](N(Cc2ccc(-c3ccccc3)cc2)C(=O)c2ccc(C)cc2)c2cc(OCCCO)ccc2N1C(=O)c1ccc2ccccc2n1 (some centres not stated),-0.772
18,COCCOC(=O)N1C(=O)[C@@]2(c3cc(C#CC4=CCCCC4)ccc31)[C@H](c1ccc(OCCO)cc1)N1[C@H](c3ccccc3)[C@H](c3ccccc3)OC(=O)[C@H]1[C@@H]2C(=O)Nc1nc2ccccc2s1,1.04

row,Compound,z-score
1,O=[N+]([O-])c1ccc(C[n+]2ccc(CCCO)cc2)o1,-12.9 (active)
2,C=C(C)[C@@H]1CC=C(C(O)C2C=CC3C(=O)N(Cc4ccccc4)C(=O)C3N2n2cnnc2)CC1 (some centres not stated),0.312
3,CCCNC(=O)[C@@]1(C)c2ccccc2C(=O)N(Cc2cc(F)cc(C(F)(F)F)c2)[C@H]1c1ccc(CO)cc1,-0.974
4,CO[C@H]1O[C@H](CO)[C@@H](OC(=O)Nc2cccc(F)c2)[C@H](OC(=O)Nc2ccccc2-c2ccccc2)[C@@H]1OC(=O)Nc1ccccc1-c1ccccc1,1.88
5,CCOC(=O)N1C(c2ccc(OCCCO)cc2)=NC(C(=O)OC)N1C(=O)OCC (configuration not stated),-0.265
6,COCCCNC(=O)[C@@]1(Cc2ccccc2I)c2ccccc2C(=O)N(Cc2ccccc2)[C@H]1c1ccc(CO)cc1,0.512
7,COc1ccc(C#Cc2ccc3c(c2)[C@]2(C(=O)N3)[C@H](C(=O)N3CCN(c4ncccn4)CC3)[C@H]3C(=O)O[C@H](c4ccccc4)[C@H](c4ccccc4)N3[C@@H]2c2ccc(O)cc2)cc1,0.86
8,CN(C)CCCC[C@@H]1NC(=O)[C@@H]2C[C@H](C(=O)NCc3ccc(F)cc3)[C@H](c3cccc(OCCO)c3)N2C1=O,-1.41
9,O=C1O[C@@H](c2ccccc2)[C@@H](c2ccccc2)N2[C@@H](c3ccc(O)cc3)[C@]3(C(=O)Nc4ccc(C#CCCO)cc43)[C@@H](C(=O)O)[C@H]12,-0.571
10,CC(C)NC(=O)[C@@]1(c2ccc([N+](=O)[O-])cc2)CC(=O)N(C(C)C)[C@@H]1c1ccc(CO)cc1,-0.476
11,C=CCC(OC(C)=O)[C@@H]1[C@@H](N(Cc2ccc(-c3cccc(C(F)(F)F)c3)o2)C(=O)Cc2ccc(OC)cc2)c2cc(OCCCO)ccc2N1C(=O)Cc1ccc(OC)cc1 (some centres not stated),-0.566
12,C[n+]1ccc2ccc(O)cc2c1,-0.208
13,C=C(CCCC)/C(=C/C[C@H](OC(C)=O)c1ccc(CO)o1)c1cc(C(=O)OC)ccc1OC,-1.01
14,COCCOC(=O)N1C(=O)[C@@]2(c3cc(C#Cc4ccc(OC)cc4)ccc31)[C@H](c1ccc(OCCO)cc1)N1[C@H](c3ccccc3)[C@H](c3ccccc3)OC(=O)[C@H]1[C@@H]2C(=O)N1CCc2cc(OC)c(OC)cc2C1,1.39
15,CC(C)C(O)C1C=CC2C(=O)N(C)C(=O)C2N1N1CCCCC1 (configuration not stated),0.891
16,CCN(CC)c1ccc(N2CC=CC34O[C@@H]5C=CCOC(=O)[C@@H]5[C@H]3C(=O)N(CCCCCO)[C@@H]4C2=O)cc1 (some centres not stated),-1.3
17,Cc1cc(C)c(C(O)C2C=CC3C(=O)NC(=O)C3N2Nc2ccccn2)c(C)c1 (configuration not stated),1.11
